HNF4A DNA FP: change in binding of human HNF4A to DNA, primary screen, biochemical, fluorescence polarization, FITC-DNA; Hepatocyte nuclear factor 4-alpha (Homo sapiens), P41235; 1 h; activity change, % at 10 µM; 0.3% of 360,000 active; in the data active = activity change above about 30%, passing the limit was not always enough
Target sequence (P41235 whole entry, looked up): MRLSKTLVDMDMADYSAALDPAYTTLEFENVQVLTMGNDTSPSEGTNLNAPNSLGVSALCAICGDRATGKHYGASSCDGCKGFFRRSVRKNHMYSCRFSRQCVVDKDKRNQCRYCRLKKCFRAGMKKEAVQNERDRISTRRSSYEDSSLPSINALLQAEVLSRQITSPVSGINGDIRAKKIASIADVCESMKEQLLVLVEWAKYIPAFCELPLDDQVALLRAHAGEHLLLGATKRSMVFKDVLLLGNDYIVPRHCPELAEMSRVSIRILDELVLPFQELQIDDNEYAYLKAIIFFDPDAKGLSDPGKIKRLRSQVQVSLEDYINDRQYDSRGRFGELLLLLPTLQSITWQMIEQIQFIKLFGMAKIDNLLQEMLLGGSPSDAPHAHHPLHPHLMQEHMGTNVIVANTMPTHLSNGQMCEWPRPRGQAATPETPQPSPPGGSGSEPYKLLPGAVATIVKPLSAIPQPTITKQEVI
TPT1 inh: Candida albicans TPT1 enzyme inhibitors, primary screen, biochemical, fluorescence polarization | tRNA 2'-phosphotransferase TPT1 (Candida albicans SC5314) | recombinant caTPT1, FP RNA substrate dephosphorylation | inhibition, % at 5 µM | 0.81% of 300,000 active | AID 1962, 2009;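 active = inhibition above the mean of all tested compounds plus 3 SD, set per screening campaign, cut at about 24% in these data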;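 note: plate controls were DMSO alone for no effect and ferristatin control at 100 nM for full effect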
Rpn11 inh: Rpn11 (PSMD14) deubiquitinase inhibitors, primary screen, biochemical, fluorescence polarization, uHTS. AID 588493, 2011. 26S proteasome non-ATPase regulatory subunit 14 (Homo sapiens), O00487. human 26S proteasome, Ub4-pepOG fluorescence polarization; 20S core pre-blocked with epoxomicin. 0.59% of 360,000 active. inhibition, % at 20 µM;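 active = inhibition at 20 µM, scaled to each plate's controls, above about 33%, limit read from the data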
Myeloid diff 2: induction of myeloid progenitor differentiation, primary screen, cell-based, flow cytometry, MLPCN library | ER-HoxA9 myeloid progenitors, lysozyme-GFP differentiation | calls only at 10 µM | 1% of 360,000 active | AID 624256, 2012;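 active = normalized GFP-positive differentiation at or above the plate's own cutoff, the solvent-only control mean plus 3 SD; inconclusive = no clear call, values can overlap the other calls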;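 note: cells exposed to compound for four days before flow analysis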
TPT1 inh confirm: Candida albicans TPT1 inhibitors, confirmation, biochemical, fluorescence polarization, triplicate; inhibition, % at 5 µM; 74% of 2,400 active; shares compounds with TPT1 inh; AID 2149, 2009; recombinant caTPT1, RNase T1 coupled;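 active = inhibition above the primary screen limit, the mean inhibition of all tested compounds plus 3 SD, cut at about 25% in these data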
RNase T1 inh: RNase T1 inhibitors, counter-screen for TPT1 inhibitor project, biochemical, fluorescence polarization. 83% of 2,400 active. AID 2153, 2009. inhibition, % at 5 µM. shares compounds with TPT1 inh. RNase T1 cleavage, 1536-well;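 active = inhibition above the solvent-only control well mean plus 3 SD, limit set per screening run, cut at about 23% in these data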;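 note: plate controls were DMSO wells with enzyme for no effect and wells without RNase T1 for full effect; inhibitors block cleavage so intact labeled substrate keeps polarization high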
Target sequence (P00651 whole entry, looked up): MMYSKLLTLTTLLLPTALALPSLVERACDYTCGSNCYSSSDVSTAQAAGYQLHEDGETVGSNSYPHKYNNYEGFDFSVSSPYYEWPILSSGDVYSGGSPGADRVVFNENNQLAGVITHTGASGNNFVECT
The depositor's hits bear a star; ! = not active in a repeat. Rows were chosen to be rich in hits. Some 2.1% of all compounds tested hit in one or more screens of this group.

What do the screens show for `O=c1[nH]c(=O)n(-c2ccc(F)cc2)c(O)c1/C=C1\C=Nc2ccccc21`?
HNF4A DNA FP: 0; TPT1 inh: 51*; Rpn11 inh: 34; Myeloid diff 2: inactive; TPT1 inh confirm: 70*; RNase T1 inh: 77*

How did CCN1C(=O)C(=Cc2ccc(C)s2)C(=O)N(CC)C1=S do in these assays?
HNF4A DNA FP: 4; TPT1 inh: 31*; Myeloid diff 2: inactive; TPT1 inh confirm: 9; RNase T1 inh: 13

How did CCCC1(CC(C)C)C(=O)NC(=S)NC1=O do in these assays?
HNF4A DNA FP: 0; Rpn11 inh: -11; Myeloid diff 2: inactive

What do the screens show for `CCCCn1c(=O)c(C=Nc2cc([N+](=O)[O-])ccc2OC)c(O)n(CCCCl)c1=O`?
HNF4A DNA FP: 8; TPT1 inh: 74*; Rpn11 inh: 14; Myeloid diff 2: inactive; TPT1 inh confirm: 53*; RNase T1 inh: 67*

Results for CCN(CC)CCCN=Cc1c(O)n(-c2ccccc2F)c(=O)[nH]c1=O ?
HNF4A DNA FP: 0; TPT1 inh: 1; Rpn11 inh: -3; Myeloid diff 2: inactive

How did O=c1[nH]c2ccccc2n1C1CCN(C(c2cc3ccccc3o2)c2nnnn2Cc2ccccc2)CC1 (centres undefined) do in these assays?
HNF4A DNA FP: 5; Rpn11 inh: 8; Myeloid diff 2: inactive

Results for CCOC(=O)c1cc2cc(OC)ccc2n1C1CCN(Cc2ccccc2)CC1 ?
HNF4A DNA FP: -2; Myeloid diff 2: inactive

What do the screens show for `O=c1[nH]c(=O)n(-c2ccccc2F)c(O)c1/C=C1\C=Nc2ccccc21`?
HNF4A DNA FP: 1; TPT1 inh: 56*; Rpn11 inh: 23; Myeloid diff 2: inactive; TPT1 inh confirm: 18; RNase T1 inh: 29*

Results for CCC(C)N1C(=O)/C(=C/c2ccc3c(c2)CCN3CCCCl)C(=O)NC1=S (centres undefined) ?
HNF4A DNA FP: -10; TPT1 inh: 41*; Myeloid diff 2: inactive; TPT1 inh confirm: 56*; RNase T1 inh: 72*

What do the screens show for `Cc1ccccc1N1C(=O)NC(=O)/C(=C\c2cc(Br)c(N3CCOCC3)o2)C1=O`?
HNF4A DNA FP: 135; TPT1 inh: 96*; Myeloid diff 2: inactive; TPT1 inh confirm: 141*; RNase T1 inh: 140*

How did Cc1cccc(C)c1-n1nnnc1C(C1CC1)N1CCC2(CC1)C(=O)NCN2c1ccccc1 (centres undefined) do in these assays?
HNF4A DNA FP: -2; Rpn11 inh: 12; Myeloid diff 2: inactive

Results for Cc1cccc(-n2c(O)c(/C=C3/C(c4ccccc4)=Nc4ccccc43)c(=O)[nH]c2=O)c1 ?
HNF4A DNA FP: 6; TPT1 inh: 19; Rpn11 inh: 23; Myeloid diff 2: inconclusive

How did Cc1ccccc1-n1c(O)c(/C=N/c2nccs2)c(=O)[nH]c1=O do in these assays?
HNF4A DNA FP: 3; TPT1 inh: 28*!; Rpn11 inh: 7; Myeloid diff 2: inactive; TPT1 inh confirm: 18; RNase T1 inh: 26*

What do the screens show for `Cc1cccc(-n2c(/C=C/c3ccc([N+](=O)[O-])o3)nc3ccccc3c2=O)c1`?
HNF4A DNA FP: 150; TPT1 inh: 40*; Myeloid diff 2: inconclusive; TPT1 inh confirm: 56*; RNase T1 inh: 52*

How did CCc1ccccc1N1C(=O)/C(=C/c2ccc(N3CCN(C)CC3)o2)C(=O)NC1=S do in these assays?
HNF4A DNA FP: 55*; TPT1 inh: 106*; Myeloid diff 2: inactive; TPT1 inh confirm: 142*; RNase T1 inh: 138*

Results for C=CCn1c(O)c(C=NCCN(C)C)c(=O)[nH]c1=O ?
HNF4A DNA FP: 14; TPT1 inh: 30*; Rpn11 inh: 16; Myeloid diff 2: inactive; TPT1 inh confirm: 35*; RNase T1 inh: 45*

How did N#CC(C#N)=Cc1ccc(O)c(O)c1 do in these assays?
HNF4A DNA FP: -4; TPT1 inh: -1; Rpn11 inh: -3; Myeloid diff 2: inactive

Results for CCOC(=O)COc1ccc(/C=C2\C(=O)NC(=S)N(c3ccc(OC)cc3)C2=O)cc1OC ?
HNF4A DNA FP: 2; TPT1 inh: 1; Rpn11 inh: 11; Myeloid diff 2: inactive

What do the screens show for `COc1ccc(-n2c(O)c(/C=C3\C=Nc4ccc(Br)cc43)c(=O)[nH]c2=O)c(OC)c1`?
HNF4A DNA FP: 0; TPT1 inh: 39*; Rpn11 inh: -90; Myeloid diff 2: inactive; TPT1 inh confirm: 14; RNase T1 inh: 19

Results for O=c1c(C=Nc2cccnc2Cl)c(O)n(CCCCl)c(=O)n1C1CCCCC1 ?
HNF4A DNA FP: 28; TPT1 inh: 63*; Myeloid diff 2: inactive; TPT1 inh confirm: 86*; RNase T1 inh: 99*

How did N#Cc1c(/N=C/c2ccc(O)cc2O)sc2c1C1CCN2CC1 do in these assays?
HNF4A DNA FP: 40*; TPT1 inh: 65*; Rpn11 inh: 38; Myeloid diff 2: inactive; TPT1 inh confirm: 106*; RNase T1 inh: 107*

Results for Cc1cccc(N=Cc2c(O)n(-c3ccccc3C)c(=O)[nH]c2=O)c1 ?
HNF4A DNA FP: 1; TPT1 inh: 3; Rpn11 inh: 2; Myeloid diff 2: inactive

How did CN1OC[C@@H]2CN[C@H](c3ccc(Br)cc3)C[C@@H]21 do in these assays?
HNF4A DNA FP: -1; Rpn11 inh: 1; Myeloid diff 2: inactive

What do the screens show for `CNS(=O)(=O)c1ccc(N=Cc2c(O)n(-c3cccc(C)c3)c(=O)[nH]c2=O)cc1`?
HNF4A DNA FP: 2; TPT1 inh: 26*; Rpn11 inh: 3; Myeloid diff 2: inactive; TPT1 inh confirm: 14; RNase T1 inh: 24*

How did NCc1cc(=O)[nH]o1 do in these assays?
HNF4A DNA FP: 3; TPT1 inh: 0; Rpn11 inh: -8; Myeloid diff 2: inactive

Results for Cn1c(O)c(C=Nc2ccc(Br)cc2)c(=O)n(C)c1=O ?
HNF4A DNA FP: -4; TPT1 inh: -3; Rpn11 inh: 5; Myeloid diff 2: inactive

What do the screens show for `Cc1cccc(-n2c(O)c(/C=C/C=Nc3ccccc3)c(=O)[nH]c2=O)c1`?
HNF4A DNA FP: 163; TPT1 inh: 183*; Myeloid diff 2: inactive; TPT1 inh confirm: 187*; RNase T1 inh: 173*

What do the screens show for `O=c1[nH]c(=O)n(-c2cccc(Cl)c2)c(O)c1/C=N/c1ccccn1`?
HNF4A DNA FP: 11; TPT1 inh: 30*; Rpn11 inh: 10; Myeloid diff 2: inactive; TPT1 inh confirm: 18; RNase T1 inh: 24*

Screens as filed in PubChem.
